Sampled rows, rich in hits. Any-hit rate of the full collection: about 3.3%.
HCV inhibitor: inhibitors of hepatitis C virus infection | Huh7.5.1 HCVcc-Cre infection, luciferase reporter, 44 h | Potency, µM (doses to about 41.8 µM), usual class: inhibitors | hit rate 3.4% among 340,000 | AID 651820; active = well fitted inhibition curve with a large enough effect; inconclusive = small, poorly fitted or top-dose-only effect, or another doubt; inactive = no such curve, though single readings can be large or run the other way
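HCVcc-Cre virus at an moi near 0.5 was added right after compound to cells cultured 4 h from seeding (1,000 cells/well). Luciferase activity was determined 44 h later, 15 min after substrate addition at RT.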
Vaccinia Venus: inhibitors of vaccinia virus (Venus reporter); Potency, µM (titrated, usually from 36.5 µM), actives largely listed as inhibitors; hit rate 0.46% among 330,000; Vaccinia virus Venus reporter expression, fluorescence; calls by dose curve; tested in A549 cells; note: nearly all actives have a fitted effect of over 30% in size
Vaccinia mCherry: vaccinia inhibition (mCherry reporter); hit rate 0.63% among 310,000; Vaccinia virus mCherry reporter infection, fluorescence; Potency, µM (doses to about 36.5 µM), hits mostly inhibitors; calls by dose curve; tested in A549 cells; note: nearly all actives have a fitted effect of over 35% in size
Each line names hits and unclear results; the compound was inactive in the other large screens.

CCCCOc1ccc(C(=O)OC2CC(C)N(C)CC2C)cc1 (stereo not drawn)	HCV inhibitor 4.5µM
Cc1ccc(C)c(N2CCN(c3nc4ccccc4c(=O)n3-c3ccc(Cl)cc3)CC2)c1	none (no result: HCV inhibitor)
CCOC(=O)CC1(NC(=O)c2cc(COc3cccc(OC)c3)on2)CCCCC1	HCV inhibitor 10µM (no result: Vaccinia Venus, Vaccinia mCherry)
Fc1ccc(C2c3cccn3CCN2C(=S)Nc2cccc(Br)c2)cc1 (stereo not drawn)	HCV inhibitor 10µM, Vaccinia mCherry inconclusive
Cc1cccc(Oc2nc(-c3ccccc3)cc(C)c2S(C)(=O)=O)c1C	HCV inhibitor 10µM, Vaccinia Venus inconclusive (no result: Vaccinia mCherry)
Cn1c(SCC(=O)Nc2ccc3c(c2)OCCO3)nnc1C1CC1	none
COC1=CC(=O)C(O)=C/C1=C\C=C\c1ccccc1	none (no result: HCV inhibitor)
COCc1ccc(CN2CCOc3c(cc(-c4cc(C)c5cccc(OC)c5n4)cc3OC)C2)o1	none (no result: HCV inhibitor)
O=C(Nc1ccc(S(=O)(=O)NCCc2ccccc2)cc1)c1ccco1	none (no result: Vaccinia Venus, Vaccinia mCherry)
COc1ccc(Cl)cc1C(=O)Nc1nnc2n1CCS2	none (no result: HCV inhibitor)
COc1ccc(OC)c(-c2csc(NC(=O)C3CSC4(C)CCC(=O)N34)n2)c1 (stereo not drawn)	HCV inhibitor 3.16µM, Vaccinia Venus inconclusive
CC(C)c1nc2oc3c(NCc4cccnc4)ncnc3c2c2c1CCC2	HCV inhibitor 7.1µM (no result: Vaccinia Venus, Vaccinia mCherry)
Cc1ccc(S(=O)(=O)N2CCN(c3nc(-c4cccs4)nc4nc[nH]c34)CC2)cc1	none (no result: HCV inhibitor)
O=C(Nc1ccc(Cc2ccncc2)cc1)C1CCC(N2C(=O)C3C4C=CC(C5CC45)C3C2=O)CC1 (stereo not drawn)	HCV inhibitor 8.9µM (no result: Vaccinia Venus, Vaccinia mCherry)
c1csc(-c2nc(N3CCOCC3)c3ccccc3n2)c1	HCV inhibitor 11.2µM
CCN(CC)C(=O)C1CCN(c2nnc(C)c3c(C)n(-c4ccc(Cl)cc4)nc23)CC1	none (no result: HCV inhibitor)
Cc1cc(OCCn2cc(/C(N)=N/O)c3ccccc32)ccc1Cl	HCV inhibitor 7.08µM, Vaccinia Venus inconclusive, Vaccinia mCherry inconclusive
O=C(Cn1ncc2c1-c1ccccc1OC2)N1CCN(Cc2ccccc2)CC1	Vaccinia mCherry inconclusive
NC(=NCCc1c[nH]c2ccccc12)NC(=O)c1ccc(Cl)cc1	Vaccinia Venus inconclusive, Vaccinia mCherry inconclusive
Cc1sc2nc3c4ccccc4c(NCc4ccco4)nn3c(=O)c2c1C	Vaccinia Venus inconclusive (no result: Vaccinia mCherry)
COc1ccc(-c2c(-c3cc(OC)cc(OC)c3)n(C)c3ccc(-c4ccc(S(N)(=O)=O)cc4)cc23)cc1	HCV inhibitor 10µM
COc1ccc(OCCn2cc(C(=O)c3ccco3)c3ccccc32)cc1	none (no result: HCV inhibitor)
C=C1C(=O)[C@]23C[C@H]1CC[C@H]2[C@]1(C)[C@@H](OC(C)=O)CC[C@@](C)(C(=O)O)[C@H]1C[C@@H]3OC(C)=O	none (no result: HCV inhibitor)
CCc1nc2c(OCCOc3ccc(F)cc3)cccn2c1N(C)C(=O)C(C)C	none (no result: HCV inhibitor)
COc1cc2c(cc1NC(=O)COC(=O)c1ccc(C(C)(C)C)cc1)oc1ccccc12	none
CC12CCC(=O)N1C(C(=O)Nc1nc(-c3ccccc3Cl)cs1)CS2 (stereo not drawn)	HCV inhibitor 10µM, Vaccinia Venus inconclusive, Vaccinia mCherry inconclusive
CCCc1cc(=O)n2[nH]c(C)c(-c3ccccc3)c2n1	Vaccinia Venus inconclusive (no result: Vaccinia mCherry)
O=C(COc1ccccc1C(=O)OCC(=O)N1CCOCC1)Nc1ccc(Br)cc1	none (no result: HCV inhibitor)
Cc1ccc(C)c(Nc2nc3c(S(=O)(=O)c4ccccc4)nnn3c3ccccc23)c1	HCV inhibitor inconclusive
CCOC(=O)c1sc(NC(=O)CCN2CCN(C)CC2)c(C(=O)OCC)c1C	HCV inhibitor 14µM
COc1ccc(C(=O)NCC2Cc3cccc(-c4cncnc4)c3O2)c(OC)c1OC (stereo not drawn)	none (no result: HCV inhibitor)
Cc1cc(SCC(=O)c2ccccc2)nc(C)n1	none (no result: Vaccinia mCherry)
COc1ccc(C(=O)NCCn2cc(SCc3c(F)cccc3Cl)c3ccccc32)cc1	none (no result: HCV inhibitor)
Nc1nc(SCC(=O)Nc2cccc(C(F)(F)F)c2)n[nH]1	none (no result: HCV inhibitor)
COc1ccc(Cl)cc1NC1=NCC(C)S1 (stereo not drawn)	HCV inhibitor 11µM (no result: Vaccinia Venus, Vaccinia mCherry)
Cc1ccc2c(c1)CN(CCNC(=O)C(C)Oc1ccccc1)CC(C)O2 (stereo not drawn)	none (no result: HCV inhibitor)
CC(C)C[C@H]1CN([C@@H](Cc2ccc(O)cc2)CN2CCC[C@H]2CN2C(=O)C(=O)NC[C@@H]2Cc2ccc(O)cc2)C(=O)C(=O)N1CCc1ccccc1	none (no result: HCV inhibitor)
CCc1ccc(NC(=O)c2cnccn2)cc1	none
COc1ccc(NC(=O)CSc2nc3c(c(=O)[nH]2)CCC3)cc1	none (no result: HCV inhibitor)
CCNC(=O)c1c(NC(=O)c2nc(SCC)ncc2Cl)sc2c1CCCC2	Vaccinia mCherry inconclusive (no result: HCV inhibitor)
O=C(O)COc1ccc(Br)cc1/C=N/O	none (no result: Vaccinia mCherry)
CCN(CC(=O)Nc1ccccc1OC)C(=O)c1ccccc1Sc1ccccc1C#N	none (no result: Vaccinia Venus, Vaccinia mCherry)
COc1ccc2[nH]c3c(c2c1)CCN1C(=O)C(CC(=O)NCCCN(C)C)C[C@H](C(=O)N(C(C)C)C(C)C)[C@@]31C (stereo partly drawn)	none
COc1cccc(OC)c1OCC(C)CNCC1CCCO1 (stereo not drawn)	HCV inhibitor 1µM, Vaccinia Venus inconclusive, Vaccinia mCherry inconclusive
